Pf apPOL inh – Pf-apPOL DNA polymerase inhibition. Recombinant Pf-apPOL, molecular beacon fluorescence, 1.5 h. inhibition, % at 10 µM. AID 1794808. 210,000 compounds, 0.25% hits
mHTT-CaM PPI inh – inhibitors of human mutant huntingtin-calmodulin interaction; P42858; 190,000 compounds, 3.6% hits; inhibition, % at 15 µM; AlphaScreen His-mHTT/GST-CaM binding, luminescence
Hits are given with their value; n = inactive; x = no result given; ! = repeats disagree. This excerpt belongs to a sample that is enriched for hits. Cut-off read from the data, not from the text of the source: active = inhibition above about 50%; inactive = the rest.

SMILES	Pf apPOL inh	mHTT-CaM PPI inh
O=C(Nc1c2c(nn1-c1ccc(Cl)cc1)CSC2)C1CCCC1	n	n
O=C1CC(c2ccccc2Cl)CC2=C1C(c1cccs1)Nc1ccccc1N2 (centres undefined)	n	n
COc1ccc(NC(=O)C2=C(C)NC(=O)NC2c2cccs2)c(OC)c1 (centres undefined)	n	n
C=C(C)COc1cc(C)c2c(c1)OC(=Cc1cc(OC)c(OC)c(OC)c1)C2=O	n	n
CC1=NN(C(=S)c2ccc(C)cc2)C(C)(O)C1CC(C)C (centres undefined)	x	76
CC1=C(C#N)C(=O)N(CCCO)C(=O)/C1=C\c1ccc(-c2cc(C)c(C)cc2[N+](=O)[O-])o1	n	79
O=S(=O)(N=C(NS(=O)(=O)c1ccc(Cl)cc1)c1ccccc1)c1ccccc1	n	n
Cc1nc(Nc2ccccn2)sc1C(=O)N1CCc2ccccc2C1	n	n
COc1ccc(/C=C/C(=O)c2ccc(NC(=O)c3ccco3)cc2)cc1OC	n	n
CCOc1cc(CN2CCSCC2)ccc1OC	n	n
CCCn1cc2c3c(cccc31)CN(C(=O)c1cccc(F)c1)CC2	n	66.2
N#Cc1ccc(/C=C2/SC(=Nc3ccccc3Cl)NC2=O)cc1	n	n
COC(=O)c1ccc(NS(=O)(=O)c2ccc3[nH]c4c(c3c2)CCCCC4)cc1	n	68
COc1cc(OC)cc(C2=Cc3ccccc3C(CC(C)=O)N2c2ccc(C#CCCO)cc2)c1 (centres undefined)	n	n
COc1ccc(-c2csc(Nc3cccc(O)c3)n2)cc1OC	n	68
Cc1cc2nn(-c3ccccc3)nc2cc1N	n	n
COc1cccc(C2Nc3ccc(C(C)=O)cc3C3C=CCC32)c1OC (centres undefined)	n	64
N#CC1=C(N)N(c2ccc(Br)cc2)C2=C(C(=O)CCC2)C1c1ccsc1 (centres undefined)	n	n
O=C(NC1CC1)C1CCCN(c2cnc3nccnc3c2)C1 (centres undefined)	n	n
N#CC(C#N)=CC=C(Sc1nnnn1-c1ccccc1)c1ccccc1	n	x
COc1cc(-c2csc(C)n2)ccc1O	n	n
COCCNC(=O)C1Cc2ccccc2N2CCCC12 (centres undefined)	n	n
C=CCN1C(=O)C(O)(CC(=O)c2ccc(OC)c([N+](=O)[O-])c2)c2ccccc21 (centres undefined)	n	n
Cc1ccc(CN2C(=O)/C(=C/C(=O)O)Sc3ccccc32)cc1	n	60
O=[N+]([O-])c1cccc(S(=O)(=O)C=C(Cl)Cl)c1	x	62.7
SMILES	Pf apPOL inh	mHTT-CaM PPI inh
COc1cc(O)c(CN(C)C)c2oc(-c3ccccc3)cc(=O)c12	n	n
Cc1cccc(C2=NC3(CCN(CC(=O)NCc4ccc(Cl)cc4)CC3)NC2=O)c1	n	53.3
CCOC(=O)N1CCC2(CC1)N=C(c1ccc3c(c1)OCO3)CC(c1ccccc1O)N2 (centres undefined)	n	n
CCSc1nnc2c(n1)OC(c1ccccn1)Nc1ccc(Br)cc1-2 (centres undefined)	n	n
Cc1ccc(C2CCCN2C(=O)Cc2cccs2)cc1 (centres undefined)	n	n
CCN1CCc2c(sc(NC(=O)c3ccnn3C)c2C(N)=O)C1	n	n
CCCCNC(=O)CC1CCN(C(=O)c2sc(-c3ccccc3)nc2C)CC1	n	n
CN1C(=O)C2CCCCN2c2ccc(C(=O)NCc3ccccc3)cc21 (centres undefined)	n	n
Cc1cc(C)nc(NC(=O)COc2ccc(Cl)cc2)n1	n	n
CC(C)C1C(=O)N(Cc2cn(CCC3OCCCO3)nn2)CCS(=O)(=O)N1Cc1ccc(-c2ccncc2)cc1 (centres undefined)	n	n
CC(=O)c1ccc(N=Cc2nc(-c3ccc(C)cc3)oc2O)cc1	n	n
COc1cc(/C=C2/NC(=O)N(Cc3ccc(Cl)cc3)C2=O)cc(Br)c1O	n	n
CSC1=C(C#N)C(c2ccc3c(c2)OCO3)CC(=O)N1 (centres undefined)	n	n
COc1cccc(NC(=O)N2CCC(c3nc(C(=O)N4CCCCC4)c(C)o3)CC2)c1	n	n
CC(=O)Nc1cc(C(=O)N2CCN(c3cc(C)ccc3C)CC2)c2ccc(C)nc2c1	n	100
CC(CC(=O)Nc1ccc(S(N)(=O)=O)cc1)c1ccccc1 (centres undefined)	n	n
C=CSc1sc(Cl)c(N2CCOCC2)c1[N+](=O)[O-]	n	n
Cc1ccc2cccc(I)c2n1	n	x
O=C(O)COc1ccccc1C1OC2CCCCC2C2=CCCCC21 (centres undefined)	n	50
COc1ccccc1C1CC(c2cccc(C)c2)=NN1C(=O)CN1CCCCC1 (centres undefined)	n	n
Cc1c(Cl)cccc1NS(=O)(=O)c1cc2c(s1)CCN(C(=O)C1CCC1)C2	n	51
COc1ccc(-c2c3c(=O)n(C)c(=O)n(C)c3cn2-c2ccc(C)cc2C)cc1	n	n
COc1ccc(NC(=O)C2CC(=O)N(CCc3c[nH]c4ccc(OC)cc34)C2)cc1 (centres undefined)	n	n
O=S(=O)(Nc1ccc(S(=O)(=O)N2CCCCC2)cc1)c1ccccc1	n	n
Cc1cccc2sc(NC(=O)CN(C)S(=O)(=O)c3ccc(Br)s3)nc12	n	92.0
SMILES	Pf apPOL inh	mHTT-CaM PPI inh
Cc1cc(C(=O)N2CCCC2c2cc(C(C)C)no2)no1 (centres undefined)	n	n
O=S(=O)(Nc1ccc(Nc2ccccc2)c(NS(=O)(=O)c2ccccc2)c1)c1ccccc1	n	63
CCCCNC(=O)C1c2cc(OC)c(OC)cc2C(=O)N(C)C1c1ccc(OC)c(OC)c1 (centres undefined)	n	n
COc1nccc(N2CCC(CC(=O)NCc3ccc(C(F)(F)F)cc3)CC2)n1	n	n
O=[N+]([O-])c1cc(CN2CCN(c3ccccc3)CC2)c(O)c2ncccc12	n	100
CCCC1=NN2C(=N)/C(=C/c3ccc(OC)c(OC)c3)C(=O)N=C2S1	n	n
CC(C)C(C(=O)Nc1cccc(C(F)(F)F)c1)N1C(=O)c2ccccc2C1=O (centres undefined)	n	n
CC1CCC(NC(=O)c2cc(N3CCCC(C)C3)nc3ccccc23)CC1 (centres undefined)	n	n
CCNC(=O)C1CC(c2ccc(F)c(C)c2)CN(C(=O)c2ccccc2)C1 (centres undefined)	n	93
COc1ccccc1NC(=O)c1ccc(N2CCNC(c3ccccc3)C2)nc1 (centres undefined)	n	n
O=[N+]([O-])c1ccc(-c2csc(Nc3ccc4c(c3)OCO4)n2)cc1	n	55.1
O=C1NC(=Nc2ccccc2Cl)S/C1=C/c1ccc(F)cc1	n	76
CN(C)c1cc(Nc2ccccc2)c2c3c(onc13)-c1ccccc1C2=O	n	96.0
Fc1ccc(-c2csc(Nc3ccc(Oc4ccccc4)cc3)n2)cc1	n	n
COc1ccc(CNC(=O)C2CCN(c3cc(C(=O)N4CCCC4)ccn3)CC2)cc1	n	n
O=C1C(Br)=CC(=NS(=O)(=O)c2ccccc2)C=C1Br	n	100
O=c1[nH]c2ccc(Cl)cc2c(-c2ccccc2)c1CN1CCCCC1	n	100
COCCn1cc2c3c(cccc31)CN(C(=O)Nc1cc(OC)cc(OC)c1)CC2	n	n
